An excerpt weighted towards active compounds, which were near 2.5% of everything screened.
TROY NFkB inh: inhibitors of TROY-driven NF-kB signaling, primary screen, Q293 LMP1-TROYcd cells, NF-kB luciferase, uHTS; 360,000 tested, 0.98% active; inhibition, % at 10 µM; Q293 LMP1-TROYcd NF-kB luciferase reporter, 4 h;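 active means compounds whose plate-normalised and pattern-corrected inhibition of the luciferase reporter signal at the single screening dose is 50% or more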
EWS-Fli inh: EWS/Fli-driven NR0B1 reporter inhibitors, primary screen, A673 cells, NR0B1 luciferase, luminescence, MLPCN library | inhibition, % at 12.6 µM | AID 651661, 2012 | viability-normalised | 350,000 tested, 0.67% active;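 active means mean inhibition of at least 50% after viability correction, with every replicate also passing that limit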;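 further: firefly luciferase signal divided by Alamar Blue viability fluorescence both relative to DMSO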
TWEAK-Fn14 inh: inhibitors of TWEAK-Fn14 signaling, primary screen, luciferase reporter cells, uHTS; TWEAK-stimulated Fn14 reporter cells, luciferase luminescence, 8 h; inhibition, % at 10 µM; 360,000 tested, 2% active; AID 1159606, 2016; in the data active means inhibition above about 50%
LMP1 NFkB inh: EBV LMP1-driven NF-kappaB luciferase reporter inhibitors, primary screen, cell-based, luminescence, single point; LMP1-induced NF-kappaB luciferase reporter cells; inhibition, % at 12.5 µM; 350,000 tested, 0.69% active; AID 504558, 2011; in the data active means inhibition above about 41%;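 further: 0% = neutral control wells and 100% = reference inhibitor control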
LGR2 antag: inhibitors of bursicon-induced LGR2 CRE-luciferase signal, primary screen, cell-based, HEK293, CRE-luciferase reporter, bursicon stimulation | Drosophila bursicon receptor LGR2 (rickets) | bursicon-stimulated, 4 h | inhibition, % at 9.99 µM | 380,000 tested, 0.35% active;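 active means drop in luminescence signal, shown as inhibition above about 50% in the replicate tests, limit read from the data, passing the limit was not always enough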;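 further: agonist challenge used bursicon conditioned medium at about half maximal strength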
* = called active by the depositor.

`Cn1c(NCCN2CCOCC2)nc2c1c(=O)n(Cc1cccc(Cl)c1)c(=O)n2C` gave TWEAK-Fn14 inh 80* and LMP1 NFkB inh -1.
Screening COc1ccc(C(CCNCc2ccc(F)cc2)c2ccc(F)cc2)cc1 (stereo not given) returned TROY NFkB inh 11, EWS-Fli inh 7, TWEAK-Fn14 inh -19, LMP1 NFkB inh -15 and LGR2 antag 59*.
`Cc1cc(NC(=O)Cn2cc([N+](=O)[O-])cn2)no1` gave TROY NFkB inh 88*, EWS-Fli inh -1, TWEAK-Fn14 inh -4, LMP1 NFkB inh -8 and LGR2 antag 1.
For O=C(N/N=C/c1cccc(O)c1)c1ccc2c(c1)OCCO2 the results were TROY NFkB inh 15, EWS-Fli inh 2, TWEAK-Fn14 inh 69*, LMP1 NFkB inh 64* and LGR2 antag 13.
Screening Cc1cc(C(=O)COC(=O)c2ccc[nH]c2=O)c(C)n1C1CC1 returned TROY NFkB inh 19, EWS-Fli inh -38, TWEAK-Fn14 inh 31, LMP1 NFkB inh 2 and LGR2 antag 3.
For COc1ccc(S(=O)(=O)N(C)CC(=O)Nc2ccccc2C(F)(F)F)cc1OC the results were TWEAK-Fn14 inh 74* and LMP1 NFkB inh -1.
Cc1cc(C(=O)CN2C(=O)c3ccccc3C2=O)c(C)n1Cc1cccs1 was read as TROY NFkB inh -2, EWS-Fli inh 47, TWEAK-Fn14 inh 83*, LMP1 NFkB inh 50* and LGR2 antag 20.
CNC[C@H]1OCCCC[C@@H](C)Oc2ccc(NS(=O)(=O)c3ccccc3)cc2C(=O)N([C@@H](C)CO)C[C@@H]1C was read as EWS-Fli inh 2 and LGR2 antag 4.
`COc1ccc(C(=O)Nc2nc3ccccc3s2)cc1` gave TROY NFkB inh 49, EWS-Fli inh 61*, TWEAK-Fn14 inh 98*, LMP1 NFkB inh 13 and LGR2 antag 49.
`C[C@H]1CN([C@@H](C)CO)C(=O)c2ccccc2-c2ccccc2CO[C@H]1CN(C)S(=O)(=O)c1ccccc1` gave EWS-Fli inh -6 and LGR2 antag 12.
For O=C(Cn1ncc(N2CCOCC2)c(Cl)c1=O)c1ccc(Cl)cc1 the results were TROY NFkB inh -23, EWS-Fli inh -23, TWEAK-Fn14 inh -9, LMP1 NFkB inh -16 and LGR2 antag 3.
`Cc1cccc(-n2ncc3c(N4CCCC4)ncnc32)c1` gave TROY NFkB inh 22, TWEAK-Fn14 inh 57*, LMP1 NFkB inh 7 and LGR2 antag 36.
O=[N+]([O-])c1ccc(Sc2ccncn2)c([N+](=O)[O-])c1 was read as TROY NFkB inh 41, EWS-Fli inh 33, TWEAK-Fn14 inh 77*, LMP1 NFkB inh 26 and LGR2 antag inconclusive.
`O=C(OCC(F)(F)F)c1cccc(COc2ccc3ccccc3c2)c1` gave TROY NFkB inh -53, TWEAK-Fn14 inh -2 and LMP1 NFkB inh 79*.
CCOc1ccc(OCc2cccc(C(=O)N3CCCC3)c2)cc1 was read as TROY NFkB inh -61, TWEAK-Fn14 inh -6, LMP1 NFkB inh 54* and LGR2 antag -32.
`O=C(C[C@@H]1CC[C@H](NC(=O)c2ccc3c(c2)OCO3)[C@@H](CO)O1)NC1Cc2ccccc2C1` gave EWS-Fli inh 0 and LGR2 antag 6.
For CN(C)C(=O)c1cccc(-c2ccc([C@H]3[C@H]4CN(C(=O)C5CCCC5)CC(=O)N4[C@H]3CO)cc2)c1 the results were EWS-Fli inh -5 and LGR2 antag 39.
Screening Cc1ccc(NC(=O)COc2ncnc3ccccc23)cc1S(=O)(=O)N1CCOCC1 returned TROY NFkB inh 13, EWS-Fli inh -7, TWEAK-Fn14 inh 13, LMP1 NFkB inh -1 and LGR2 antag 5.
CO[C@H]1CN(C)C(=O)c2cc(NC(C)=O)ccc2OC[C@@H](C)N(CC2CC2)C[C@@H]1C was read as EWS-Fli inh -3 and LGR2 antag 1.
For O=C(O)c1cc2nccc(-c3ccco3)n2n1 the results were TROY NFkB inh -14, EWS-Fli inh -1, TWEAK-Fn14 inh 16, LMP1 NFkB inh -9 and LGR2 antag 1.
Screening CC(C)(C)[S@](=O)N1Cc2cc(C(=O)NCc3ccc4c(c3)OCO4)nc(-c3cccc(-c4ccncc4)c3)c2[C@@H]1CCO returned EWS-Fli inh 4 and LGR2 antag 3.
For O=C(C1CC(=O)N(c2ccc3c(c2)OCCO3)C1)N1CCN(S(=O)(=O)c2ccc(F)cc2)CC1 (stereo not given) the results were TROY NFkB inh 0, EWS-Fli inh 7, TWEAK-Fn14 inh 3, LMP1 NFkB inh 53* and LGR2 antag -12.
`C[C@H]1CCCCO[C@H](CN(C)S(=O)(=O)c2ccc(F)cc2)[C@@H](C)CN([C@@H](C)CO)C(=O)c2cc(NC(=O)Cc3ccccc3)ccc2O1` gave EWS-Fli inh 3 and LGR2 antag 41.
For CN(C)Cc1cn(CC[C@H]2CC[C@@H](NS(=O)(=O)c3ccccc3)[C@@H](CO)O2)nn1 the results were EWS-Fli inh 3 and LGR2 antag 27.
For CNC[C@H]1Oc2ncc(-c3ccccc3C)cc2C(=O)N([C@H](C)CO)C[C@H]1C the results were EWS-Fli inh 2 and LGR2 antag -17.
Screening CN(c1ccc(O)cc1)c1nc(-c2ccccc2)cs1 returned TROY NFkB inh -44, TWEAK-Fn14 inh 55*, LMP1 NFkB inh -7 and LGR2 antag -63.
Screening CC(C)(C)OC(=O)NCc1ccc(CNC(=O)c2nc[nH]c2C(=O)NCc2ccc(CNC(=O)OC(C)(C)C)cc2)cc1 returned TROY NFkB inh 18, EWS-Fli inh 4, TWEAK-Fn14 inh 48, LMP1 NFkB inh 19 and LGR2 antag 7.
For CCN(c1cccc(C)c1)S(=O)(=O)c1ccc(-c2cc(C)no2)s1 the results were TROY NFkB inh 18, EWS-Fli inh 55*, TWEAK-Fn14 inh 3, LMP1 NFkB inh 9 and LGR2 antag 9.
Screening O=C(Nc1nc(-c2ccc3c(c2)OCCO3)cs1)c1ccc(Br)o1 returned TROY NFkB inh 55*, EWS-Fli inh -7, TWEAK-Fn14 inh 28, LMP1 NFkB inh 1 and LGR2 antag -11.
Screening CO[C@H]1CC[C@@H]2CCN(C)C(=O)[C@@H](C)CN(C)C(=O)c3cccc(C#N)c3OC[C@H]1O2 returned EWS-Fli inh 0 and LGR2 antag 2.
`O=C(Nc1ccc(CN2CCOCC2)cc1)c1cc2ccccn2n1` gave TROY NFkB inh 69*, EWS-Fli inh 56*, TWEAK-Fn14 inh 87*, LMP1 NFkB inh inconclusive and LGR2 antag 78*.
